The record followed here is PubChem BioAssay (EPA / NIEHS).

The target of test [1] is Myc proto-oncogene protein (Homo sapiens) (UniProt P01106). In words: ATG_Myc_CIS: Attagene CIS-FACTORIAL HepG2 Assay for human Myelocytomatosis (Myc) Proto-Oncogene Transcription Factor (AID 2282990). Conditions: HepG2, Attagene cis-reporter transcription factor activity; actives raise or lower the signal. Summed up: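 Multiplexed cis-reporter transcription in HepG2 cells after 24 h chemical treatment. Reporter mRNA measured by RT-PCR and capillary electrophoresis fluorescence; activity fitted bidirectionally against DMSO control.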
Chain of Myc proto-oncogene protein (Homo sapiens) (P01106 whole entry, looked up): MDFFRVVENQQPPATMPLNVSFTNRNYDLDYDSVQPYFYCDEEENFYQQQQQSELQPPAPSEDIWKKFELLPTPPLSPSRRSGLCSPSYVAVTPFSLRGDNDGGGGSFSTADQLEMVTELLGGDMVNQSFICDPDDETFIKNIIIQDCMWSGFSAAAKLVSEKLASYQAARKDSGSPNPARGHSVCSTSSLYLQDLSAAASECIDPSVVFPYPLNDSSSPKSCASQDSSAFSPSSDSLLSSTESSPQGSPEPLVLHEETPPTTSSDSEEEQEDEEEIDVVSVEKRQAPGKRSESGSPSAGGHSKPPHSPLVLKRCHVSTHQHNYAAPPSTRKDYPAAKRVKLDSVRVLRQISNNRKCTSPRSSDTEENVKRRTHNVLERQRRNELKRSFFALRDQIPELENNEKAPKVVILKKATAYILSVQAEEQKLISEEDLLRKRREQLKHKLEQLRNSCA

Test [2] in a line: ATG_NF_kB_CIS: Attagene CIS-FACTORIAL HepG2 Assay for human Nuclear Factor Kappa B (NF-kB) (AID 2282991). As to conditions: HepG2 Attagene cis-factorial NF-kB reporter mRNA; actives raise or lower the signal. Summed up:
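Multiplexed cis-reporter assay in transiently transfected HepG2. 24 h treatment; RNA isolated, RT-PCR, labelled fragments resolved by CE. DMSO baseline.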

A short description of test [3]: ATG_NRF2_ARE_CIS: Attagene CIS-FACTORIAL HepG2 Assay for human Nuclear Factor Erythroid 2 Related Factor 2 (NFR2) response to Antioxidant Response Elements (ARE) (AID 2282992). As to conditions: HepG2 Attagene ARE/NRF2 reporter, transcription factor activity; actives raise or lower the signal. Summed up: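 Endogenous transcription factor activity in human liver HepG2 cells is tracked via a cis-element-driven reporter within a multiplexed set. mRNA induction is read by RT-PCR and capillary electrophoresis after 24 h, with DMSO as baseline.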

The nature of test [4]: ATG_Oct_MLP_CIS: Attagene CIS-FACTORIAL HepG2 Assay for human Octamer-Binding Transcription Factor (Oct) (AID 2282993). As to conditions: HepG2 Attagene cis-factorial Oct reporter, mRNA; actives raise or lower the signal. Summed up: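 Read-out: reporter mRNA via RT-PCR plus capillary electrophoresis of 6-FAM-labelled fragments. Transiently transfected HepG2, 24 h exposure, endogenous TF activity on cis elements. Gain or loss of signal fitted relative to DMSO.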

The target of test [5] is Cellular tumor antigen p53 (Homo sapiens) (UniProt P04637). In words: ATG_p53_CIS: Attagene CIS-FACTORIAL HepG2 Assay for human p53 Transcription Factor (AID 2282994). As to conditions: HepG2 p53 cis-element reporter, Attagene mRNA; actives raise or lower the signal. Summed up:
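Steps: transfect HepG2 with multiplexed cis reporter constructs; dose chemicals 24 h; extract RNA, reverse-transcribe, PCR-amplify reporter sequences; FAM-label, HpaI-digest, resolve fragments by CE. Activity fitted both directions relative to DMSO.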

Test [6] in a line: BSK_3C_TissueFactor: BioMAP Diversity Plus: 3C Assay for Tissue Factor Biomarker Activity (AID 2282997). As to conditions: BioMAP 3C HUVEC, tissue factor biomarker readout; actives raise or lower the signal. Summed up: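 Tissue factor on primary human umbilical vein endothelium was read by ELISA 24 h after dosing, gain or loss relative to DMSO. Cytotoxicity ran alongside via SRB (0.1%, TCA-fixed, 560 nm).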

Test [7] is described as follows: BSK_3C_uPAR: BioMAP Diversity Plus: 3C Assay for Urokinase-type plasminogen activator receptor (uPAR) Biomarker Activity (AID 2282998). Conditions: BioMAP 3C HUVEC, uPAR biomarker ELISA; actives raise or lower the signal. Summed up:
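HUVEC primary cells; 24 h post-dose; uPAR by ELISA; gain or loss of signal fitted bidirectionally vs DMSO baseline.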
Background: An ELISA detects its analyte on a solid surface through an enzyme-linked reagent.

The nature of test [8]: BSK_3C_VCAM1: BioMAP Diversity Plus: 3C Assay for Vascular cell adhesion molecule 1 (VCAM1) Biomarker Activity (AID 2282999). Conditions: BioMAP 3C HUVEC, VCAM1 ELISA, cytokine-stimulated; actives raise or lower the signal. Summed up:
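Vascular primary endothelium (human umbilical vein) was exposed to chemicals and assayed 24 h later. VCAM-1 levels came from ELISA, with DMSO serving as baseline for bidirectional fitting.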

Test [9] can be described thus: BSK_4H_Eotaxin3: BioMAP Diversity Plus: 4H Assay for Eotaxin 3 Biomarker Activity (AID 2283000).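 For outcome: CCL26 protein level quantified by ELISA in parallel with SRB cytotoxicity check.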 As to conditions: primary human endothelial cells (HUVEC); actives raise or lower the signal. Summed up:
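Human umbilical vein endothelial cells (BSK_4H system) dosed with test chemical; Eotaxin-3 (CCL26) measured by ELISA 24 h after dosing. Bidirectional curve fitting relative to DMSO negative control as baseline.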

Test [10] concerns the target human Peroxisome Proliferator-activated Receptor alpha (PPARa), PPARA (gene 5465) (UniProt Q07869). In words: ATG_PPARa_TRANS: Attagene TRANS-FACTORIAL HepG2 Assay for human Peroxisome Proliferator-activated Receptor alpha (PPARa) (AID 2283001; active = hit-call score of the fitted dose curve at least 0.9, where 1 is the maximum). Summed up:
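Exposure: 24 h, transiently transfected HepG2 cells. Endpoint: GAL4-UAS reporter mRNA, RT-PCR with capillary electrophoresis fluorescence. Baseline: DMSO; increases fitted.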

Read-out in test [11]: Intercellular Adhesion Molecule 1 (ICAM1), ICAM1 (gene 3383)
In words: BSK_3C_ICAM1: BioMAP Diversity Plus: 3C Assay for Intercellular Adhesion Molecule 1 (ICAM1) Biomarker Activity (AID 2283003). Conditions: primary human endothelial cells (HUVEC); actives raise or lower the signal. Summed up:
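ELISA read-out of ICAM-1; HUVEC (primary human), 3C system, 24 h post-dosing; bidirectional fit vs DMSO baseline.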

Test [12] can be described thus: BSK_3C_Proliferation: Cell Proliferation Assessment in the BioMAP Diversity Plus: 3C Assay (AID 2283006).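 For AC50: potency may reflect either rise or fall in cell number versus DMSO.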 Conditions: primary human endothelial cells (HUVEC). Summed up: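 HUVEC, sub-confluent; 48 h chemical exposure; 10% TCA fix, 0.1% SRB stain, A560 total protein. Gain or loss of signal fitted both directions vs DMSO control.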
Test [13] deals with Peroxisome proliferator-activated receptor gamma (Homo sapiens) (UniProt P37231). In words: ATG_PPARg_TRANS: Attagene TRANS-FACTORIAL HepG2 Assay for human Peroxisome Proliferator-activated Receptor-gamma (PPARg) (AID 2283007; active = hit-call score of the fitted dose curve at least 0.9, where 1 is the maximum). Summed up:
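Human hepatoma HepG2, transient MRTU transfection, 24 h treatment. mRNA reporter signal by RT-PCR plus capillary electrophoresis, fluorescence detection; fitted for increase over DMSO negative control.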

Test [14] has as its target human RAR-related Orphan Receptor beta (RORb), RORB (gene 6096) (UniProt Q92753). In words: ATG_RORb_TRANS: Attagene TRANS-FACTORIAL HepG2 Assay for human RAR-related Orphan Receptor beta (RORb) (AID 2283010; active = hit-call score of the fitted dose curve at least 0.9, where 1 is the maximum). Summed up:
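HepG2, transient MRTU transfection (GAL4-UAS reporters, exogenous NR-Gal4 chimeras); 24 h compound exposure; total RNA → RT-PCR → 6-FAM primer extension → HpaI digest → CE fluorescence. Positive direction vs DMSO baseline.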

The target of test [15] is human Peroxisome Proliferator-activated Receptor delta (PPARd), PPARD (gene 5467) (UniProt Q03181). In words: ATG_PPARd_TRANS: Attagene TRANS-FACTORIAL HepG2 Assay for human Peroxisome Proliferator-activated Receptor delta (PPARd) (AID 2283002; active = hit-call score of the fitted dose curve at least 0.9, where 1 is the maximum). Summed up: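 Multiplexed trans-activation format: HepG2 liver cells expressing exogenous NR-Gal4 chimeras and GAL4-UAS reporters were exposed for 24 h. Reporter mRNA was detected by RT-PCR with capillary electrophoresis fluorescence; activity fitted as gain of signal relative to DMSO.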
Chain of human Peroxisome Proliferator-activated Receptor delta (PPARd), PPARD (gene 5467) (Q03181 whole entry, looked up, the tested form may be a part): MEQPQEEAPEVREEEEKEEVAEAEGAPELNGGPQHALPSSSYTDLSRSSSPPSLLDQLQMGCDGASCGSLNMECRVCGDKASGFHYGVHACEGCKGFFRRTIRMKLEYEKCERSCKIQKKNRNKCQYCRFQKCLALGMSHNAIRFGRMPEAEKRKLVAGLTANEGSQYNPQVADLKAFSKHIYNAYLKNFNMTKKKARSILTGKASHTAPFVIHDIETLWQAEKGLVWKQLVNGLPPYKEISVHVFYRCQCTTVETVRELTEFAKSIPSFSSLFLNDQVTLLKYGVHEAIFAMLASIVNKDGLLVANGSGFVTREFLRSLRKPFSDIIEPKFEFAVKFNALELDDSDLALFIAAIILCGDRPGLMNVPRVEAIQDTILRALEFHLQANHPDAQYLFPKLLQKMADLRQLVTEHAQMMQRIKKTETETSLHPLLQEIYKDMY

Test [16] deals with human Retinoic Acid Receptor beta (RARb), RARB (gene 5915) (UniProt P10826). In words: ATG_RARb_TRANS: Attagene TRANS-FACTORIAL HepG2 Assay for human Retinoic Acid Receptor beta (AID 2283004; active = hit-call score of the fitted dose curve at least 0.9, where 1 is the maximum). Summed up:
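Induction of reporter mRNA from a chimeric RARb-Gal4 construct was measured by RT-PCR, FAM labelling, HpaI digestion and capillary electrophoresis. Measurements followed 24 h compound treatment of transiently transfected human HepG2 liver cells, with DMSO as baseline.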

In test [17] the target is Nuclear receptor subfamily 1 group I member 2 (Homo sapiens) (UniProt O75469). In words: ATG_PXR_TRANS: Attagene TRANS-FACTORIAL HepG2 Assay for human Pregnane X Receptor (PXR) (AID 2283008; active = hit-call score of the fitted dose curve at least 0.9, where 1 is the maximum). Summed up:
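HepG2 transfected (FuGene 6) with GAL4-UAS reporter units + PXR-Gal4 chimera; dosed 24 h. Total RNA → oligo(dT) RT → PCR → 6-FAM primer extension → HpaI cut → CE. Gain-of-signal vs DMSO.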

Test [18] can be described thus: ATG_NFI_CIS: Attagene CIS-FACTORIAL HepG2 Assay for human Nuclear Factor I (NFI) (AID 2282989). As to conditions: HepG2 cis-regulatory reporter, NFI response element transcription; actives raise or lower the signal. Summed up:
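Read-out: reporter mRNA via RT-PCR plus capillary electrophoresis with fluorescence detection. Transiently transfected HepG2 (endogenous TF activity on cis promoters), 24 h compound exposure; gain or loss of signal fitted against DMSO.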

Inconclusive results are not listed. Active and inactive are the calls of the source. Rule for the calls, unless noted: active = hit-call score of the fitted dose curve at least 0.9, where 1 is the maximum; inactive = score below 0.9.

Chain of Nuclear receptor subfamily 1 group I member 2 (Homo sapiens) (O75469 whole entry, looked up, the tested form may be a part): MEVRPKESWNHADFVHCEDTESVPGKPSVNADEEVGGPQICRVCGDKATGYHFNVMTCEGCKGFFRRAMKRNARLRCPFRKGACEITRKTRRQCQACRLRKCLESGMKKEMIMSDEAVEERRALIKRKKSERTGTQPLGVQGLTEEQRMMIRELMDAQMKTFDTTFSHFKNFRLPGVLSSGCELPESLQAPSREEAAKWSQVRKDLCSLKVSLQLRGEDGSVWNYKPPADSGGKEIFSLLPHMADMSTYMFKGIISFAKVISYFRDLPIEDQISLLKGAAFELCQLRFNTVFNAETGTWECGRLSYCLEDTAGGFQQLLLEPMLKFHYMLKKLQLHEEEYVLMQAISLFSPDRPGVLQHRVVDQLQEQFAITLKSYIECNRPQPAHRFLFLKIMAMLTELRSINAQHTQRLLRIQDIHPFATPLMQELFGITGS
Chain of Peroxisome proliferator-activated receptor gamma (Homo sapiens) (P37231 whole entry, looked up): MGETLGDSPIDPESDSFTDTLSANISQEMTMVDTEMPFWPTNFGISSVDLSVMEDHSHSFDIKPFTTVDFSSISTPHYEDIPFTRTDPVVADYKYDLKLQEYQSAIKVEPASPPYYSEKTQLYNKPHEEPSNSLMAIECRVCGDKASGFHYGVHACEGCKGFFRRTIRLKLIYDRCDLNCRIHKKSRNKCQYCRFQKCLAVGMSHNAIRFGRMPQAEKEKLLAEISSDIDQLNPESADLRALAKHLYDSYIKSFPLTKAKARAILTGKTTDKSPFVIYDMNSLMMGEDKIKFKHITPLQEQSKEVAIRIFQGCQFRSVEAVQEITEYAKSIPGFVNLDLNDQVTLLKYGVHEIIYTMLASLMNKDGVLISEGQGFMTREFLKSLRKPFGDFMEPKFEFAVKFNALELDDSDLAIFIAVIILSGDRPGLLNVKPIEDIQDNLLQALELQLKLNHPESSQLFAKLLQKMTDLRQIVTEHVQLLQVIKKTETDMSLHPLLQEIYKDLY
Chain of human RAR-related Orphan Receptor beta (RORb), RORB (gene 6096) (Q92753 whole entry, looked up, the tested form may be a part): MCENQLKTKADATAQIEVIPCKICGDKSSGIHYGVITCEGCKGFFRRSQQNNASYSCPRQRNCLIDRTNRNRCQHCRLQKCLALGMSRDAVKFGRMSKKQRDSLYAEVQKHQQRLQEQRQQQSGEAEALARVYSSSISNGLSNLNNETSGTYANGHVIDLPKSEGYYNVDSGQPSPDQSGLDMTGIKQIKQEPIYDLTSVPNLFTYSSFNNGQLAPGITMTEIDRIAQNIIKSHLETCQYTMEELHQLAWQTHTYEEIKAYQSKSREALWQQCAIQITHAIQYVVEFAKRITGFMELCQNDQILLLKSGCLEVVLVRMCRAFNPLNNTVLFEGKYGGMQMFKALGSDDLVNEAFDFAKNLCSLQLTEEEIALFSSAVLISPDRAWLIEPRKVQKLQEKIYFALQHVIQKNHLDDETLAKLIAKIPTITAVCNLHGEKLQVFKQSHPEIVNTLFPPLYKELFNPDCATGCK
Chain of human Peroxisome Proliferator-activated Receptor alpha (PPARa), PPARA (gene 5465) (Q07869 whole entry, looked up, the tested form may be a part): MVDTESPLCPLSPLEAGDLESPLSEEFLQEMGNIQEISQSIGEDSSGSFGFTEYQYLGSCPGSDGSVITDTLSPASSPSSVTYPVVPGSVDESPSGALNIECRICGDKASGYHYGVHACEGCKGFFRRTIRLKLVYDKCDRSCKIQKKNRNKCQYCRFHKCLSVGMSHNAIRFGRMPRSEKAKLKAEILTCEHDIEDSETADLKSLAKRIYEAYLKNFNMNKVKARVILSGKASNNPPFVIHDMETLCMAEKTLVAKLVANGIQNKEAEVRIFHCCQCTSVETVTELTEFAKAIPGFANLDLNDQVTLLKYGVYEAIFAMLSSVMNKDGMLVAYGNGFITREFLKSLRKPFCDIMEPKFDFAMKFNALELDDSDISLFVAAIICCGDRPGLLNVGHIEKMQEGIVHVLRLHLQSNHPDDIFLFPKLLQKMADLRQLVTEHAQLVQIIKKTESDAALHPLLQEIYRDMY
Chain of Cellular tumor antigen p53 (Homo sapiens) (P04637 whole entry, looked up, the tested form may be a part): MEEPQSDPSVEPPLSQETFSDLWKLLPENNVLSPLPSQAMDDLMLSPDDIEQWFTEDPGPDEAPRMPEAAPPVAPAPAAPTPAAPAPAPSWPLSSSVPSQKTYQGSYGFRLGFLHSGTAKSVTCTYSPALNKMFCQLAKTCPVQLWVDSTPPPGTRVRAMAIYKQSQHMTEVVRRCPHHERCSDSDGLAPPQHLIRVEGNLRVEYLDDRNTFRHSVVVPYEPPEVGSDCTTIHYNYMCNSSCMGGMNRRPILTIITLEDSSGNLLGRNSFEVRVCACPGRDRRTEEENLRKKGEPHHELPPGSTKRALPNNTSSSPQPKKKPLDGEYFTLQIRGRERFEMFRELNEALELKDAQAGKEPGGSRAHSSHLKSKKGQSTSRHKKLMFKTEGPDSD
Chain of human Retinoic Acid Receptor beta (RARb), RARB (gene 5915) (P10826 whole entry, looked up, the tested form may be a part): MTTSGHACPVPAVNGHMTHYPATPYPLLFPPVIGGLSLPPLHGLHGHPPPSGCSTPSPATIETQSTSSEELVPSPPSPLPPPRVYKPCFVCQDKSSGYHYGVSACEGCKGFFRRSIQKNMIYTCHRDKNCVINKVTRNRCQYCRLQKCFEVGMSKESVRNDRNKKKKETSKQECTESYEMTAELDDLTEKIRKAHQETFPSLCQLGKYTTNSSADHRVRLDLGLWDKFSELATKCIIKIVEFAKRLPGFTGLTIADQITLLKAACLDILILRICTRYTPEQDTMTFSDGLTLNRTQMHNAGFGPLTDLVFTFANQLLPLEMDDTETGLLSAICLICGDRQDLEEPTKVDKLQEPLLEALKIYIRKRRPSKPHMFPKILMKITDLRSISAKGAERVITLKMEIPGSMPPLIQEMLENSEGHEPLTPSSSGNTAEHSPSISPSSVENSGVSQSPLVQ

Regarding `O=c1c(O)c(-c2ccc(O)c(O)c2)oc2cc(O)cc(O)c12`, the outcome in test [1], in test [2], in test [4], in test [10], in test [11] and in test [13] was inactive. In addition, the outcome in [14] was inactive. Besides, the AC50 (commonly the concentration at which the activity in the assay is half-maximal) in test [3] was 27 µM (active); in test [5], 65.6 µM (active); in [6] it was 15.6 µM (active); in test [7], 13.7 µM (active); in [8], 32 µM (active); in test [9], 24.4 µM (active). The AC50 in test [12] was 26.8 µM (active).

On to `Cc1ccc(C)c(C)c1`, for which the compound was called inactive in test [1], in [2], in test [3], in test [4], in test [5] and in [6]. Moreover, the outcome in [7], in [8], in test [9], in test [10], in [15] and in test [11] was inactive. The call in test [16], in test [12] and in test [17] was inactive.

As to `CC(CO)OC(C)CO` (configuration not stated) (tested in a mixture with another compound), the result in test [1], in test [2], in test [3], in test [4], in test [5] and in test [6] was inactive. For the same compound, the result in test [7], in test [8], in [9], in [10], in test [11] and in test [12] was inactive. Also, the compound was called inactive in test [17].

Turning to `O=c1[nH]cc(F)c(=O)[nH]1`, the outcome in test [18], in test [1], in test [3], in [4], in [7] and in [8] was inactive. The outcome in test [9], in [10], in test [15], in test [11] and in test [14] was inactive. The AC50 in test [5] was 11.5 µM (active); in [12] it was 7.81 µM (active).

In the case of `NC(=O)Cn1c(=O)cc(CCN2CCN(c3nccc4sccc34)CC2)c2ccc(F)cc21`, the result in [18], in [1], in test [2], in [4], in test [5] and in test [7] was inactive. Also, the outcome in [8], in test [9], in [15], in test [11], in test [13] and in test [17] was inactive. The results for the AC50 in [3] and in test [12] were 54.3 µM (active) and 0.148 µM (active), respectively.

Take `CC(=O)OC/C=C(\C)CCC=C(C)C`: the call in [18], in test [1], in test [3], in test [4], in test [5] and in test [7] was inactive. Besides, the outcome in test [8], in test [9], in [15], in test [11], in [12] and in test [13] was inactive. Moreover, the compound was called inactive in test [17] and in test [14].

As for `CCCc1cc(=O)[nH]c(=S)[nH]1`, the call in [18], in test [1], in [3], in test [4], in test [5] and in test [6] was inactive. Further, the result in test [7], in test [8], in test [15], in test [11], in test [12] and in test [13] was inactive. For the same compound, in test [14], the compound was called inactive. Moreover, the AC50 in [9] is 0.666 µM (active).
